Screens deposited in PubChem BioAssay by University of Kansas High Throughput Screening Laboratory.
mHTT-CaM PPI inh: mutant huntingtin-calmodulin interaction inhibitors – biochemical, AlphaScreen, primary screen; P42858; AlphaScreen His-mHTT/GST-CaM binding, luminescence; inhibition, % at 15 µM; 3.6% of 190,000 active
Pf apPOL inh: Pf-apPOL inhibitors, biochemical, fluorescence; Plasmodium falciparum apicoplast DNA polymerase (apPOL); Recombinant Pf-apPOL, molecular beacon fluorescence, 1.5 h; inhibition, % at 10 µM; 0.25% of 210,000 active; AID 1794808, 2022
Hits are given with their value. Shown are actives, neighbours in structure and some others; about 3.5% of the full set was active somewhere. Rule as the data show it: active = inhibition above about 50%; inactive = the rest.

Results for COc1cc(NS(=O)(=O)c2ccc(NC(=O)c3ccc(C)cc3)cc2)nc(OC)n1 ?
mHTT-CaM PPI inh: inactive; Pf apPOL inh: inactive

How did Cc1ccc(SC(=O)c2csnn2)cc1 do in these assays?
Pf apPOL inh: inactive

How did COc1ccc(C2Oc3ccccc3C3CC(c4ccc(C)o4)=NN32)cc1 (centres undefined) do in these assays?
mHTT-CaM PPI inh: 60; Pf apPOL inh: inactive

What do the screens show for `O=C(c1ccc(-c2cccnc2)nc1)N1CCN(c2cccc(Cl)c2)CC1`?
mHTT-CaM PPI inh: 76; Pf apPOL inh: inactive

Results for COc1ccc(NS(=O)(=O)c2ccc(NS(C)(=O)=O)cc2)cc1 ?
mHTT-CaM PPI inh: inactive; Pf apPOL inh: 55

How did CCOc1ccccc1NC(=O)C1c2ccccc2C(=O)N2CCc3ccccc3C12 (centres undefined) do in these assays?
mHTT-CaM PPI inh: inactive; Pf apPOL inh: inactive

Results for Cn1cccc1/C=C1\CN(Cc2ccccc2)C/C(=C\c2cccn2C)C1=O ?
mHTT-CaM PPI inh: 99.0; Pf apPOL inh: inactive

How did CCCn1ccc2oc(C)c(C(=O)N3CCN(c4ccccc4F)CC3)c2c1=O do in these assays?
mHTT-CaM PPI inh: inactive; Pf apPOL inh: inactive

How did Cc1ccc(-c2csc(Nc3ccc(Oc4ccccc4)cc3)n2)cc1 do in these assays?
mHTT-CaM PPI inh: 68; Pf apPOL inh: inactive

What do the screens show for `CC(=O)N1c2ccccc2NC2=C(C(=O)CC(c3ccc(C(C)(C)C)cc3)C2)C1c1ccncc1` (centres undefined)?
mHTT-CaM PPI inh: inactive; Pf apPOL inh: inactive

How did COc1cc([N+](=O)[O-])c(OC)cc1SCC(=O)NN do in these assays?
Pf apPOL inh: inactive

Results for COc1ccc(C2CC(=O)C3=C(C2)Nc2ccccc2NC3c2cc(Cl)c(O)c(OC)c2)cc1 (centres undefined) ?
mHTT-CaM PPI inh: inactive; Pf apPOL inh: inactive

Results for Cc1ccc(/C=C2\SC(N3CCN(CCO)CC3)=NC2=O)cc1 ?
mHTT-CaM PPI inh: inactive; Pf apPOL inh: inactive

How did COc1ccccc1OCC(=O)Nc1ncc(Cc2cccc(C(F)(F)F)c2)s1 do in these assays?
mHTT-CaM PPI inh: inactive; Pf apPOL inh: inactive

What do the screens show for `COc1ccc(OC)c(C2NC(C(=O)O)CS2)c1` (centres undefined)?
mHTT-CaM PPI inh: inactive; Pf apPOL inh: inactive

What do the screens show for `Oc1ccccc1C(Nc1ccccn1)c1ccc2cccnc2c1O` (centres undefined)?
mHTT-CaM PPI inh: 100.0; Pf apPOL inh: inactive

Results for Cc1ccc(-c2csc(Nc3ccc(Cl)cc3)n2)cc1 ?
mHTT-CaM PPI inh: inactive; Pf apPOL inh: inactive

How did O=C(c1csc(-c2ccc(OCc3ccccc3)cc2F)n1)N1CCOCC1 do in these assays?
mHTT-CaM PPI inh: inactive; Pf apPOL inh: inactive

Results for COc1ccc(OC)c(CN2C(=O)CCC2(C)C(=O)NC2CCCCCCC2)c1 (centres undefined) ?
mHTT-CaM PPI inh: inactive; Pf apPOL inh: inactive

What do the screens show for `Oc1cccc2ccc(/C=C/c3ccc(F)cc3)nc12`?
mHTT-CaM PPI inh: inactive; Pf apPOL inh: inactive

How did COc1ccccc1C(=O)N1CCCCC1CCN1CCCCCC1 (centres undefined) do in these assays?
mHTT-CaM PPI inh: inactive; Pf apPOL inh: inactive

What do the screens show for `CC1=C(C(=O)NCc2ccccc2F)C2(CCCCCC2)OC1=O`?
mHTT-CaM PPI inh: inactive; Pf apPOL inh: inactive

How did COc1cc(/C=c2\sc3nc4ccccc4n3c2=O)cc([N+](=O)[O-])c1O do in these assays?
mHTT-CaM PPI inh: 57.0; Pf apPOL inh: inactive

Results for Cc1cc(O)ccc1NC(=O)CC(NCCC1=CCCCC1)C(=O)O (centres undefined) ?
mHTT-CaM PPI inh: inactive; Pf apPOL inh: inactive

How did COc1ccc([C@H]2C[C@H](O)[C@@H](n3cc(COC(=O)c4ccccc4)nn3)CN2Cc2cccs2)cc1 do in these assays?
mHTT-CaM PPI inh: 90.0; Pf apPOL inh: inactive

Results for Cc1ccc(C)c(NC(=O)N2CCn3cccc3C2C(C)C)c1 (centres undefined) ?
mHTT-CaM PPI inh: inactive; Pf apPOL inh: inactive

What do the screens show for `Cc1ccccc1-c1cc2c(c3c1ccn3C)C1CCC2O1` (centres undefined)?
mHTT-CaM PPI inh: inactive; Pf apPOL inh: inactive

How did Clc1ccc(C2CC(c3ccc(Br)cc3)Nc3ncnn32)cc1 (centres undefined) do in these assays?
mHTT-CaM PPI inh: 59; Pf apPOL inh: inactive

What do the screens show for `O=C(CC(c1ccccc1)c1ccccc1)Oc1coc(CSc2ncccn2)cc1=O`?
mHTT-CaM PPI inh: 99; Pf apPOL inh: inactive

What do the screens show for `CC(=O)N(c1ccc2oc3c(c2c1)CCCC3)S(=O)(=O)c1cccc([N+](=O)[O-])c1`?
mHTT-CaM PPI inh: inactive; Pf apPOL inh: inactive

What do the screens show for `O=[N+]([O-])c1cccc(S(=O)(=O)N2CCCC2)c1`?
mHTT-CaM PPI inh: inactive; Pf apPOL inh: inactive

What do the screens show for `Cc1nccn1-c1cc(NCCNC(=O)Nc2ccc(F)c(Cl)c2)ncn1`?
mHTT-CaM PPI inh: inactive; Pf apPOL inh: inactive
